Bioassay records from PubChem.
The list is not random: actives were taken first. Their share in the collection is about 22%.
Shiga inhibitor = Shiga toxin inhibition | AID 2315 | Vero cells, Shiga toxin protein synthesis inhibition reporter | inhibition, % at 38.7 µM | actives 9.2% (n = 290,000); in the data active = inhibition mostly above about 28%, no sharp cut-off; inactive = mostly below about 43%; also: 0% is about no effect
CHX counter = counter-screen for Shiga toxin inhibitors: cycloheximide protein synthesis inhibition; actives 12% (n = 300,000); max response, %; cell reporter, cycloheximide protein synthesis inhibition counterscreen; in the data active = max response mostly above about 13%, no sharp cut-off; inactive = mostly below about 14%; also: read at 38.3 µM for the half of the compounds with a filed dose; 0% is about no effect
Pf growth 48h = inhibits P. falciparum growth in the first generation, 48 h | P. falciparum luciferase growth in erythrocytes, 48 h | Potency, µM (doses to about 28.7 µM), inactives show top-dose activity change, negative = inhibition, actives largely listed as inhibitors | actives 5.9% (n = 310,000) | AID 504832; also: potency is read from the fitted curve at half-maximal effect; % is scaled to controls: 0 for no effect and ±100 for the full control effect
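Luminescence readout; reporter = integrated firefly luciferase in P. falciparum. RBC culture at 2% hematocrit, 0.1% parasitemia final, 37 C/5% CO2; decreased signal taken as growth inhibition.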
Pf growth 96h = P. falciparum growth inhibition at 96 hours; P. falciparum luciferase reporter growth, 96 h; Potency, µM (series often up to 28.7 µM), without a hit: at the top dose activity change, negative = inhibition, actives largely listed as inhibitors; actives 6.9% (n = 320,000); AID 504834; also: potency is read from the fitted curve at half-maximal effect; % is scaled to controls: 0 for no effect and ±100 for the full control effect
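Parasite growth measured via integrated firefly luciferase reporter in P. falciparum. Infected erythrocytes at 2% hematocrit, 0.05% parasitemia final were treated 96 hours at 37 C under 5% CO2, and luminescence was read.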
LmPK inhibitor = LmPK (Leishmania mexicana) enzyme inhibition; Potency, µM (series often up to 57.5 µM), for inactives: top-dose activity change, negative = inhibition, usual class: inhibitors; AID 1721; actives 0.37% (n = 290,000); Q27686; purified LmPK, Kinase-Glo ATP luminescence, 1 h; also: potency is read from the fitted curve at half-maximal effect; % is scaled to controls: 0 for no effect and ±100 for the full control effect
Target sequence (Q27686 whole entry, looked up): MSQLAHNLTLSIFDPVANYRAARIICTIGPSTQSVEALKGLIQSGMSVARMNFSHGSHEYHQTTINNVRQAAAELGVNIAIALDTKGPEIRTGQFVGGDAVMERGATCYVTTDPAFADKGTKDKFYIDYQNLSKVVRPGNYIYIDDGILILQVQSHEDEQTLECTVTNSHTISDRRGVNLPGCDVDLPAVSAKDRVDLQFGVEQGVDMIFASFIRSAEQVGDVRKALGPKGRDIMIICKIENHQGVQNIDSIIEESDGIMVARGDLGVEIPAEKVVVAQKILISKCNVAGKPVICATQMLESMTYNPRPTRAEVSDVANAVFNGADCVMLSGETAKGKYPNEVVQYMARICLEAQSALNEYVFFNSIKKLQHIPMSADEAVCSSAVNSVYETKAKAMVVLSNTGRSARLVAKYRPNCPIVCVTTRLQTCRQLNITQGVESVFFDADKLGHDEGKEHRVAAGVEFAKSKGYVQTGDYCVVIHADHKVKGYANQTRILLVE
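Pyruvate kinase activity monitored as ATP production (luciferase luminescence). Conditions: 0.1 nM enzyme, 0.5 mM PEP, 0.1 mM ADP, 1 h, RT; normalized against uninhibited and no-enzyme wells.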
* hit, by the source's call; i = inactive; u = inconclusive; x = no result shown; + = active, no number; [ ] = remark or other dose. Unless noted, calls follow the shape of the dose curve; as a rule, active = well fitted inhibition curve with a large enough effect; inconclusive = small, poorly fitted or top-dose-only effect, or another doubt; inactive = no such curve, though single readings can be large or run the other way.

SMILES	Shiga inhibitor	CHX counter	Pf growth 48h	Pf growth 96h	LmPK inhibitor
O=C(NCc1ccccn1)c1cccc(S(=O)(=O)N2CCCCC2)c1	x	x	-14%	u	x
N#C/C(=C\c1ccc(-c2ccc([N+](=O)[O-])cc2Br)o1)C(=O)N1CCN(c2ccccc2)CC1	-10	-4	23%	u	-2%
O=C(Nc1ccc(OC(=O)c2cccs2)cc1)c1ccco1	54*	45*	14%	u	u
COc1ccc(C(=O)Cn2nnc(-c3ccccc3NC(=O)C3CC3)n2)cc1	52	18*	12µM*	u	3%
Cc1ccc(-c2csc(NC(=O)c3ccc(F)cc3)c2C(=O)O)cc1	94*	40*	5%	3%	0%
COc1cccc(OCc2cc(C(=O)N(Cc3ccccc3)CC3CC3)no2)c1	-7	9	-5%	u	7%
Cn1cc(CC(=O)NCCN2CCOCC2)c2ccccc21	12	-6	9%	u	-2%
Cc1cccc(C(=O)OCC(=O)N(CC(C)C)c2c(N)n(Cc3ccccc3)c(=O)[nH]c2=O)c1O	x	x	-3%	11%	x
CSc1ccc(/C=C/C(=O)OCC(=O)N2CCN(S(=O)(=O)c3ccc(C)cc3C)CC2)cc1	x	x	u	-36%	x
COC(=O)c1ccc(N2C(=O)CC(SCCN)C2=O)cc1 (configuration not stated)	54*	42*	104%	0%	-3%
CCc1ccc(NC(=O)c2cc(-c3ccc(F)cc3)on2)cc1	31	3	21%	-6%	8%
CC(C)Cn1c(/C=C/c2ccccc2)nc2ccccc21	59*	39*	44%	1%	0%
CCOC(=O)N1CCN(C(=O)CN2C(=O)COc3ccc(S(=O)(=O)N4CCOCC4)cc32)CC1	-6	4	-20%	20%	3%
Cc1ccccc1OCC(=O)OCC(=O)NC1CCCCCC1	x	x	2%	24%	x
CC(=O)N1CCN(S(=O)(=O)c2cccc(C(=O)N(Cc3ccccc3)c3cccc(C)c3)c2)CC1	x	x	u	8.3µM*	x
Cc1ccccc1NC(=O)CSc1nc(Nc2ccccc2)nc(N2CCOCC2)n1	-11	-3	u	x	1%
CCOC(=O)c1cnc(-n2nc(C)cc2C)nc1NCCc1ccccc1	-3	7	4.1µM*	-9%	0%
CC(=O)Nc1ccc(S(=O)(=O)N(C)CC(=O)Nc2nc3ccccc3[nH]2)cc1	x	x	u	-23%	x
CCOc1ccc(CCNC(=O)COC(=O)c2cc([N+](=O)[O-])ccc2N2CCOCC2)cc1OCC	-11	-2	u	9.3µM*	0%
CCCn1cnc2cc(NCc3cccc(OC)c3O)ccc21	126*	37*	72%	2%	0%
COC(=O)[C@@H](NC(=O)c1ccc(OC2CCN(Cc3ccccn3)CC2)cc1)C(C)C	37	-3	-17%	22%	-2%
Cc1ccc2[nH]c3c(=O)n(CC(=O)N4CCN(C)CC4)ncc3c2c1	-9	1	45%	7.4µM*	-4%
Cc1ccc2c(c1)[nH]c1c(N3CCN(Cc4ccccc4)CC3)ncnc12	-14	-2	0.52µM*	u	-1%
O=C(Cc1c[nH]c2ccccc12)Nc1nc2ccccc2[nH]1	74*	26*	19%	u	2%
CCN(CC)CCCNc1oc(-c2ccc(OC)c(OC)c2)nc1C#N	-19	-3	-4%	x	3%
SMILES	Shiga inhibitor	CHX counter	Pf growth 48h	Pf growth 96h	LmPK inhibitor
Cc1noc(N)c1C1(O)C(=O)Nc2c(Cl)cc(Cl)cc21 (configuration not stated)	-7	-1	1%	-3%	-2%
Cn1c(COc2ccccc2)nnc1SCc1nc2ccccc2[nH]1	-5	-3	-14%	1.5µM*	1%
CC(=O)Nc1ccc(-c2csc(-c3cccnc3)n2)cc1	111*	72*	109%	6%	-4%
N=c1c(C(=O)NCc2ccco2)cc2c(=O)n3ccccc3nc2n1CCc1ccccc1	35	19	0.93µM*	x	1%
Cc1oc(-c2nc3ccccc3n2C)cc1C(=O)c1ccccc1	+	27*	73%	-14%	13µM*
Cc1ccccc1CNC(=O)c1cc(COc2ccc(F)cc2F)on1	-2	-2	40%	18%	-4%
Cc1csc(NC(=O)c2cccn2C)n1	102*	62*	281%	317%	18µM*
COc1ccc(N=C(C)C2=C(O)c3ccccc3C2=O)cc1	115*	58*	39%	65%	-27%
O=C(Nc1ccc2c(c1)OCCO2)c1ccccc1	69*	42*	228%	i	u
CC(=O)c1cccc(NC(=S)NC(=O)c2cccc(Cl)c2)c1	+	30*	151%	-2%	0%
Cc1cc(SCC(=O)Nc2c(C)n(C)n(-c3ccccc3)c2=O)nc2ccccc12	-5	1	2%	u	-9%
COc1ccc(-c2csc(NC(=O)c3ccccc3OC)c2C(=O)O)cc1OC	x	1	u	u	0%
CC(=O)c1ccc(N2CCN(C(=O)Nc3ccc(Cl)cc3)CC2)cc1	-6	3	u	7%	-8%[11.5 µM]
CCOC(=O)CSc1cc(=O)n(CC)c2ccccc12	-8	-3	9%	10µM*	-2%
CC(=O)OC1C(N2CCCCC2)c2c(ccc(/C=C/C(=O)N3CCCCC3)c2O)OC1(C)C (configuration not stated)	4	9	u	13%	-4%
COc1ccc(OC)c([C@@H]2OCCC=C[C@H]2C)c1	-12	-4	1%	-10%	3%
O=C(CCNC(=O)c1ccc(Br)cc1)NC1CCCc2ccccc21 (configuration not stated)	x	x	u	3%	x
COc1ccc(CNC(=O)COC(=O)CCn2c(C)csc2=O)cc1OC	x	x	u	8%	x
Cc1ccc(NC(=O)C(c2ccccc2)N2CCN(CC(=O)N3CCOCC3)CC2)cc1 (configuration not stated)	x	x	u	-27%	x
O=C(O)/C=C/c1ccc([N+](=O)[O-])o1	-8	-2	-2%	u	7%
CC(=O)Nc1ccc(OC(=O)c2ccco2)cc1	10	3	22%	u	5%
Cc1cc(NC(=O)CN2C(=O)CC(c3ccco3)Sc3ccccc32)no1 (configuration not stated)	3	1	u	12µM*	3%
CCC(=O)N1CCN(c2ccccc2NC(=O)Cc2ccccc2)CC1	42	14	10µM*	-2%	2%
CCS(=O)(=O)c1nc(S(=O)(=O)c2ccc(Cl)cc2)c(NCCCN2CCOCC2)s1	8	-3	-17%	12µM*	-6%
Nc1cc2ccccc2oc1=O	-6	-1	x	u	2%
